This is a sample that favours compounds with a hit; in the whole collection about 2.5% have one here.
LGR2 antag: inhibitors of bursicon-induced Drosophila LGR2 receptor cAMP signaling; HEK293 LGR2, CRE-luciferase, bursicon-stimulated, 4 h; inhibition, % at 9.99 µM; 380,000 tested, 0.35% active;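 active = drop in luminescence signal, shown as inhibition above about 50% in the replicate tests, limit read from the data, passing the limit was not always enough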;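 also: agonist challenge used bursicon conditioned medium at about half maximal strength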
EWS-Fli inh: EWS/Fli transcriptional activity inhibition | 350,000 tested, 0.67% active | inhibition, % at 12.6 µM | A673 NR0B1-luciferase reporter, viability-normalised;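 active = mean inhibition of at least 50% after viability correction, with every replicate also passing that limit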;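 also: firefly luciferase signal divided by Alamar Blue viability fluorescence both relative to DMSO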
TROY NFkB inh: TROY signaling inhibition. inhibition, % at 10 µM. AID 1347056. Q293 LMP1-TROYcd NF-kB luciferase reporter, 4 h. 360,000 tested, 0.98% active;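 active = compounds whose plate-normalised and pattern-corrected inhibition of the luciferase reporter signal at the single screening dose is 50% or more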
LMP1 NFkB inh: reduces LMP1-driven NF-kappaB luciferase signal. LMP1-induced NF-kappaB luciferase reporter cells, luminescence. inhibition, % at 12.5 µM. 350,000 tested, 0.69% active; in the data active = inhibition above about 41%
TWEAK-Fn14 inh: inhibitors of TWEAK-Fn14 interaction signaling | TWEAK-stimulated Fn14 reporter cells, luciferase luminescence, 8 h | inhibition, % at 10 µM | 360,000 tested, 2% active; in the data active = inhibition above about 50%
Of the large screens only hits and unclear results are named; the others gave an inactive call.

CC(=O)Cn1ncc(Br)c(Br)c1=O	LGR2 antag 106, TROY NFkB inh 65, TWEAK-Fn14 inh 86
CCCNC(=O)c1ccc(CN2CCc3ccccc3C2)cc1	none (no result: LGR2 antag, EWS-Fli inh)
CCCN(C)C[C@@H]1Oc2cc(C#Cc3ccccc3OC)ccc2S(=O)(=O)N([C@H](C)CO)C[C@@H]1C	none (no result: TROY NFkB inh, LMP1 NFkB inh, TWEAK-Fn14 inh)
O=C(Nc1cccc(O)c1)c1cc(-c2ccc3c(c2)OCO3)on1	LGR2 antag inconclusive, TROY NFkB inh 64, TWEAK-Fn14 inh 95
O=[N+]([O-])c1c(NCCCO)cc(Sc2ccc(Cl)cc2)c2nonc12	TROY NFkB inh 79, LMP1 NFkB inh 48 (no result: EWS-Fli inh)
CCOC(=O)C1=C(CNCc2ccccc2Cl)NC(=O)NC1c1ccc2c(c1)OCO2 (stereo not given)	TWEAK-Fn14 inh 80 (no result: LGR2 antag, EWS-Fli inh, TROY NFkB inh)
COc1ccc(-n2nnnc2C(c2cc3ccccc3o2)N2CCN(C/C=C/c3ccccc3)CC2)cc1 (stereo not given)	none (no result: LMP1 NFkB inh)
O=C(NCc1ccccc1Cl)C1CCN(C(=O)c2sccc2-n2cccc2)CC1	none
O=C(Nc1ccc(N2CCN(C(=O)c3ccc(Cl)cc3)CC2)cc1)c1cc2ccccc2o1	LGR2 antag inconclusive, TROY NFkB inh 69, TWEAK-Fn14 inh 90 (no result: EWS-Fli inh)
CSCCC(Nc1ncnc2ccc(Br)cc12)C(=O)O (stereo not given)	none (no result: EWS-Fli inh)
COc1cccc(-c2ccc3c(c2)O[C@H](CN(C)Cc2cncnc2)[C@H](C)CN([C@H](C)CO)S3(=O)=O)c1	none (no result: TROY NFkB inh, LMP1 NFkB inh, TWEAK-Fn14 inh)
Cc1cc(SCC(=O)Nc2ccccc2)n2ncc(-c3ccccc3)c2n1	TROY NFkB inh 63
CCC(=O)N(C)C[C@@H]1Oc2cc(-c3ccccc3OC)ccc2S(=O)(=O)N([C@@H](C)CO)C[C@@H]1C	none (no result: TROY NFkB inh, LMP1 NFkB inh, TWEAK-Fn14 inh)
CCCC#Cc1ccc([C@H]2[C@@H](CO)N3C(=O)CN(C(=O)NC4CCCC4)C[C@H]23)cc1	none (no result: TROY NFkB inh, LMP1 NFkB inh, TWEAK-Fn14 inh)
O=C(CCl)NC1CCCc2ccccc21 (stereo not given)	TWEAK-Fn14 inh 50
Cc1ccccc1Cn1ccc(-c2ccc3c(c2)OCO3)n1	none (no result: LGR2 antag, EWS-Fli inh)
CN(C)c1ccc(Nc2nc(N)c([N+](=O)[O-])c(N3CCOCC3)n2)cc1	TROY NFkB inh 69.7
C[C@H](CO)N1C[C@H](C)[C@@H](CN(C)S(=O)(=O)c2ccccc2)Oc2ccc(NC(=O)Nc3cccc4ccccc34)cc2CC1=O	none (no result: TROY NFkB inh, LMP1 NFkB inh, TWEAK-Fn14 inh)
Nc1nc(SCc2ccc(Cl)cc2Cl)n[nH]1	none (no result: EWS-Fli inh)
CNC(=S)N/N=C/c1ccc(-c2cccc(C(=O)O)c2)o1	LGR2 antag 65
O=C(COC(=O)c1ccccc1C(=O)c1ccc(Cl)c([N+](=O)[O-])c1)NC1CC1	LGR2 antag 105, EWS-Fli inh 63, TROY NFkB inh 65, LMP1 NFkB inh 50, TWEAK-Fn14 inh 95
Cc1nc(N2CCN(C(=O)c3ccco3)CC2)c(C#N)c2c1CCCC2	none (no result: EWS-Fli inh)
CO[C@@H]1CN(C)C(=O)c2cc(NC(=O)C3CC3)ccc2OC[C@H](C)N(Cc2ccccc2)C[C@@H]1C	none (no result: TROY NFkB inh, LMP1 NFkB inh, TWEAK-Fn14 inh)
O=C(N/N=C/c1ccc[nH]1)c1ccc(COc2cccc3cccnc23)cc1	LMP1 NFkB inh 47, TWEAK-Fn14 inh 85
O=[N+]([O-])c1ccc2c(c1)nc1n2CCN(CC2CCCO2)C1 (stereo not given)	none
C[C@@H]1CCCCO[C@@H](CN(C)CC2CCCCC2)[C@H](C)CN([C@@H](C)CO)C(=O)c2cc(NC(=O)Nc3cccc4ccccc34)ccc2O1	EWS-Fli inh 94 (no result: TROY NFkB inh, LMP1 NFkB inh, TWEAK-Fn14 inh)
c1ccc(Cc2c(-c3ccccc3)nc3c4ccccc4ccn23)cc1	none
Cc1ccccc1OCC(=O)NNC(=O)C1CCN(c2ncnc3sc(C)c(C)c23)CC1	TROY NFkB inh 53.0
N#CC(C#N)=NNc1ccc([N+](=O)[O-])cc1	TROY NFkB inh 56
Cc1ccc(-c2nc(-c3ccccc3)no2)c(Cl)c1	LGR2 antag 66.7, EWS-Fli inh 83.9, TROY NFkB inh 81.3, TWEAK-Fn14 inh 100.9
Clc1ccc(-c2cn3ccccc3n2)cc1	TWEAK-Fn14 inh 60
CO[C@H]1CN(C)C(=O)c2cc(NS(C)(=O)=O)ccc2OC[C@@H](C)N(C(=O)CN(C)C)C[C@H]1C	none (no result: TROY NFkB inh, LMP1 NFkB inh, TWEAK-Fn14 inh)
CC(C)[C@@H](C)NC(=O)N(C)C[C@H]1OCc2ccccc2-c2ccccc2C(=O)N([C@H](C)CO)C[C@@H]1C	none (no result: TROY NFkB inh, LMP1 NFkB inh, TWEAK-Fn14 inh)
O=C(CSc1nnc(-c2ccccc2)o1)Nc1ccccc1F	EWS-Fli inh 78, LMP1 NFkB inh 53, TWEAK-Fn14 inh 57
CCNC(=O)C[C@@H]1CC[C@H]2[C@H](COc3ccc(NC(=O)Nc4ccccc4F)cc3C(=O)N2C)O1	none (no result: TROY NFkB inh, LMP1 NFkB inh, TWEAK-Fn14 inh)
CC1CN(c2ncc(/C=N/NC(=O)c3ccccc3O)s2)CC(C)O1 (stereo not given)	none
O=C(NC(NCc1cccnc1)C(Cl)(Cl)Cl)c1cccc2ccccc12 (stereo not given)	TWEAK-Fn14 inh 65 (no result: EWS-Fli inh)
O=C(C[C@H]1CC[C@H](NC(=O)CC2CC2)[C@@H](CO)O1)NCc1ccc(-c2ccccc2)cc1	none (no result: TROY NFkB inh, LMP1 NFkB inh, TWEAK-Fn14 inh)
Cc1sc2ncnc(N/N=C/c3ccccc3O)c2c1C	LMP1 NFkB inh 42.8 (no result: EWS-Fli inh)
CCNC(=O)[C@H]1[C@H](CO)[C@H]2Cn3c(ccc(-c4ccc(F)cc4)c3=O)[C@H]2N1C(=O)Cc1cccnc1	none (no result: TROY NFkB inh, LMP1 NFkB inh, TWEAK-Fn14 inh)
C[C@@H]1CN([C@@H](C)CO)C(=O)c2cc(NC(=O)Nc3cccc4ccccc34)ccc2O[C@@H](C)CCCCO[C@H]1CN(C)Cc1ccc2c(c1)OCO2	EWS-Fli inh 77 (no result: TROY NFkB inh, LMP1 NFkB inh, TWEAK-Fn14 inh)
Cc1ccc2c(Cl)c(C(=O)Nc3cccnc3)sc2c1	TWEAK-Fn14 inh 58 (no result: EWS-Fli inh)
C[C@@H]1CN([C@H](C)CO)C(=O)c2cc(-c3ccccc3)cnc2O[C@@H]1CN(C)C(=O)c1cccnc1	none (no result: TROY NFkB inh, LMP1 NFkB inh, TWEAK-Fn14 inh)
C[C@H]1CCCCO[C@H](CN(C)C(=O)C2CCCCC2)[C@@H](C)CN([C@@H](C)CO)C(=O)c2cc(NS(=O)(=O)c3ccc(Cl)cc3)ccc2O1	EWS-Fli inh 54 (no result: TROY NFkB inh, LMP1 NFkB inh, TWEAK-Fn14 inh)
CCOc1ccc(C(=O)Nc2cccc(C(=O)O)c2)cc1Cl	LGR2 antag 76
N#CC1C(=O)c2ccccc2C1c1ccccc1 (stereo not given)	TROY NFkB inh 52
Cc1ccc(/C=C2\SC(=S)N(CCCC(=O)Nc3ccc(O)cc3)C2=O)cc1	none
C[C@H](CO)N1C[C@H](C)[C@H](CN(C)C(=O)Nc2ccccc2)Oc2ccc(NC(=O)CCCCCC(=O)Nc3ccccc3N)cc2C1=O	none (no result: TROY NFkB inh, LMP1 NFkB inh, TWEAK-Fn14 inh)
NC(=O)CC(NC(=O)c1ccccc1)c1ccc(N2CCC(Cc3ccccc3)CC2)c([N+](=O)[O-])c1 (stereo not given)	TROY NFkB inh 55
CC(C)NC(=O)Nc1ccc2c(c1)C(=O)N(C)[C@H]1CC[C@@H](CC(=O)NC3CCCCC3)O[C@H]1CO2	none (no result: TROY NFkB inh, LMP1 NFkB inh, TWEAK-Fn14 inh)
C[C@@H]1CCCCO[C@@H](CN(C)CC2CCCCC2)[C@H](C)CN([C@@H](C)CO)C(=O)c2cc(NS(=O)(=O)c3ccc(Cl)cc3)ccc2O1	none (no result: TROY NFkB inh, LMP1 NFkB inh, TWEAK-Fn14 inh)
Cc1cccc(S(=O)(=O)N2C[C@@H](O)COC[C@@H]3O[C@H](CC(=O)N4CCN(C)CC4)CC[C@H]32)c1	none (no result: TROY NFkB inh, LMP1 NFkB inh, TWEAK-Fn14 inh)
COCc1cc(=O)[nH]c(Nc2nc3ccc(C)cc3o2)n1	TWEAK-Fn14 inh 106 (no result: LGR2 antag, EWS-Fli inh)
O=C(NCCc1c[nH]c2ccccc12)C1CCC(Cn2c(=S)[nH]c3ccccc3c2=O)CC1 (stereo not given)	TWEAK-Fn14 inh 62 (no result: LGR2 antag, EWS-Fli inh)
CC(C)C(=O)Nc1nnc(S(=O)(=O)N(C)c2ccc(Cl)cc2)s1	TWEAK-Fn14 inh 72
CCOC(=O)CSc1nnc(NC(=O)c2cc([N+](=O)[O-])cc([N+](=O)[O-])c2)s1	TROY NFkB inh 66, TWEAK-Fn14 inh 85 (no result: EWS-Fli inh)
O=C(O)c1ccccc1-c1ccccc1C(=O)Nc1ccc(F)cc1	none
O=C(/C=C/c1ccc(NC(=O)c2ccccc2-c2ccccc2C(=O)O)cc1)c1ccccc1	TWEAK-Fn14 inh 59.0
O=C(Nc1ccc(F)cc1)Nc1nnc(COc2ccccc2F)s1	TROY NFkB inh 57
Cc1ccc(N(C)S(=O)(=O)c2cccc(C(=O)Nc3nc4ccccc4[nH]3)c2)cc1	TWEAK-Fn14 inh 54 (no result: EWS-Fli inh)
